Results from PubChem BioAssay (Tox21).
Values joined by “and” are separate entries in the source; they are usually repeats but may differ in a detail not shown here. Identical values can stand only once. Results filed as inconclusive are left out. Where a call stands in place of a potency, no number is given. Some structures have more than one record in an assay (separate samples or runs), and their calls can disagree. Active and inactive are the calls of the source. Unless noted, calls come from the whole dose curve; as a rule, active = well fitted curve in the direction sought with a large enough effect in the repeat runs; inconclusive = weak or mixed curves; inactive = no such curve, though single readings can be large; an effect the other way counts as inactive or inconclusive.

Assays:
[1] = qHTS assay to identify small molecule agonists of the hypoxia (HIF-1) signaling pathway - cell viability counter screen (AID 1224844; calls by dose curve; note: nearly all actives have a fitted effect of over 50% in size; note: potency is the fitted concentration of half-maximal effect); conditions: HRE-bla ME-180 viability, CellTiter-Glo luminescence, 17 h; series mostly up to 76.8 µM
Outline: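 Tox21 10K compounds were added to HRE-bla ME-180 cells (0.5% dialyzed FBS) and incubated 17 hrs at 37C; ATP-based CellTiter-Glo luminescence then reported cell viability in the same wells.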

[2] = qHTS assay to identify small molecule agonists of H2AX (AID 1224845; active = well fitted activation curve with a large enough effect in the signal ratio in the repeat runs, not every such curve was filed as active; the % refers to the signal ratio; note: potency is the fitted concentration of half-maximal effect); conditions: CHO-K1 phospho-H2AX Ser139 HTRF, 3 h; series mostly up to 154 µM
Outline: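 Phospho-H2AX Ser139 measured by HTRF (ex 320 nm; em 665 and 620 nm) after 24 hr antibody incubation. Compounds, 15 concentrations, 0.76% DMSO, were applied to CHO-K1 cells for 3hr at 37C before lysis.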

[3] = qHTS assay to identify small molecule agonists of H2AX - cell viability counter screen (AID 1224847; calls by dose curve; note: nearly all actives have a fitted effect of over 30% in size; note: potency is the fitted concentration of half-maximal effect); conditions: CHO-K1 viability, CellTiter-Glo luminescence, 3 h; series mostly up to 154 µM
Outline: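 Counter-screen for viability: CellTiter-Glo ATP luminescence read after 3 h compound treatment (15-point titration, 0.76% DMSO final) of CHO-K1 cells at 37C, with 30 min room-temperature reagent incubation.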

[4] = qHTS RealTime-Glo MT Cell Viability Assay in HepG2 cells - 24 hour (AID 1224867); conditions: RealTime-Glo luminescence; series mostly up to 76.8 µM; note: nearly all actives have a fitted effect of over 50% in size
Outline: (§1)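 Compound treatment began 5 h after plating HepG2 cells (600/well) with NanoLuc luciferase and prosubstrate. Plates stayed at 37 C for 40 h; luminescence was captured at six time points, 0 h through 40 h.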

[5] = qHTS RealTime-Glo MT Cell Viability Assay in HEK293 cells - 32 hour (AID 1224868); conditions: RealTime-Glo luminescence; series mostly up to 76.8 µM; note: nearly all actives have a fitted effect of over 50% in size; note: potency is the fitted concentration of half-maximal effect
Outline: (§2)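 Quantitative high-throughput screen of the Tox21 10K library in HEK293: cells and RealTime-Glo reagents plated together, compound added at 5 h, luminescence monitored through 40 h at 37 C.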

[6] = A CellTox Green Cytotoxicity Assay to monitor cytotoxicity in HEK293 cells - 0 hour (AID 1224869); conditions: CellTox Green fluorescence; series mostly up to 76.8 µM; note: nearly all actives have a fitted effect of over 50% in size
Outline: (§3)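 Cytotoxicity was tracked continuously in HEK293 cells by a DNA-binding dye excluded from viable cells. Compounds were transferred in DMSO 5 h after seeding; fluorescence was recorded at intervals up to 40 h.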

[7] = qHTS RealTime-Glo MT Cell Viability Assay in HepG2 cells - 40 hour (AID 1224870); conditions: RealTime-Glo luminescence; series mostly up to 76.8 µM; note: nearly all actives have a fitted effect of over 50% in size
Outline: (§4)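 Real-time viability: cells seeded at 600 per well together with NanoLuc and cell-permeant prosubstrate, compounds added after 5 h incubation. Luminescence tracked at 0, 8, 16, 24, 32 and 40 h of exposure.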

[8] = A CellTox Green Cytotoxicity Assay to monitor cytotoxicity in HEK293 cells - 40 hour (AID 1224871); conditions: CellTox Green fluorescence; series mostly up to 76.8 µM; note: nearly all actives have a fitted effect of over 45% in size; note: potency is the fitted concentration of half-maximal effect
Outline: as §3

[9] = qHTS RealTime-Glo MT Cell Viability Assay in HEK293 cells - 16 hour (AID 1224872); conditions: RealTime-Glo luminescence; series mostly up to 76.8 µM; note: nearly all actives have a fitted effect of over 50% in size; note: potency is the fitted concentration of half-maximal effect
Outline: as §2

[10] = qHTS RealTime-Glo MT Cell Viability Assay in HepG2 cells - 8 hour (AID 1224873); conditions: RealTime-Glo luminescence; series mostly up to 76.8 µM; note: nearly all actives have a fitted effect of over 55% in size
Outline: as §4

[11] = A CellTox Green Cytotoxicity Assay to monitor cytotoxicity in HEK293 cells - 24 hour (AID 1224875); conditions: CellTox Green fluorescence; series mostly up to 76.8 µM; note: nearly all actives have a fitted effect of over 45% in size
Outline: as §3

[12] = A CellTox Green Cytotoxicity Assay to monitor cytotoxicity in HepG2 cells - 16 hour (AID 1224876); conditions: CellTox Green fluorescence; series mostly up to 76.8 µM; note: nearly all actives have a fitted effect of over 45% in size
Outline: (§5)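 Real-time, homogeneous cytotoxicity readout: dead-cell DNA staining by CellTox Green in HepG2 monolayers, fluorescence measured at timed intervals up to 40 h of continuous compound exposure.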

[13] = qHTS RealTime-Glo MT Cell Viability Assay in HepG2 cells - 32 hour (AID 1224877); conditions: RealTime-Glo luminescence; series mostly up to 76.8 µM; note: nearly all actives have a fitted effect of over 55% in size
Outline: as §1

[14] = A CellTox Green Cytotoxicity Assay to monitor cytotoxicity in HepG2 cells - 24 hour (AID 1224878); conditions: CellTox Green fluorescence; series mostly up to 76.8 µM; note: nearly all actives have a fitted effect of over 45% in size
Outline: as §5

[15] = A CellTox Green Cytotoxicity Assay to monitor cytotoxicity in HepG2 cells - 40 hour (AID 1224879); conditions: CellTox Green fluorescence; series mostly up to 76.8 µM; note: nearly all actives have a fitted effect of over 40% in size; note: potency is the fitted concentration of half-maximal effect
Outline: as §5

[16] = qHTS RealTime-Glo MT Cell Viability Assay in HEK293 cells - 0 hour (AID 1224880); conditions: RealTime-Glo luminescence; series mostly up to 76.8 µM
Outline: (§6)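 Nonlytic bioluminescent viability monitoring. HEK293 at 600 cells/well with reagent; 5 h settle; compound transfer by pintool; plates held at 37 C and read at set time points.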

[17] = qHTS assay to identify small molecule antagonists of the estrogen related receptor (ERR) signaling pathway from Tox21 library (AID 1224848); conditions: ERR reporter cell line, luciferase antagonist mode, 18 h; series mostly up to 92.4 µM
Outline: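 Reading was by luminescence 30 min after ONE-Glo addition. Before that, ERR cells at 2,000 per well had rested 6 h at 37 C/5% CO2 and then received pin-tooled compounds in DMSO for 18 h at 37 C.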

[18] = qHTS assay to identify small molecule agonists of the estrogen related receptor (ERR) signaling pathway from Tox21 library (AID 1224849; calls by dose curve; note: nearly all actives have a fitted effect of over 15% in size); conditions: ERR reporter cell line, ONE-Glo luciferase, 18 h; at 92.4 µM (top of the series)
Outline: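 Agonist signal is luciferase luminescence from an ERR reporter cell line treated 18 h at 37 C with DMSO-dissolved compounds, read 30 min after ONE-Glo addition at room temperature.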

[19] = qHTS assay to identify small molecule agonists of the hypoxia (HIF-1) signaling pathway (AID 1224846; active = well fitted activation curve with a large enough effect in the signal ratio in the repeat runs, not every such curve was filed as active; the % refers to the signal ratio); conditions: HRE-bla ME-180 cells, beta-lactamase ratio, 17 h; series mostly up to 76.8 µM
Outline: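 Steps: seed ME-180 HRE-bla cells (2,000/well, 0.5% dialyzed FBS); incubate 5 hrs at 37C; pin-transfer compounds or DMSO; incubate 17 hrs; add LiveBLAzer B/G substrate CCF4-AM; measure reporter activation by FRET.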

[20] = qHTS RealTime-Glo MT Cell Viability Assay in HEK293 cells - 40 hour (AID 1224874); conditions: RealTime-Glo luminescence; max response: stronger effect = lower value; note: nearly all actives have a fitted effect of over 50% in size
Outline: as §6

Compound	Potency [1]	Potency [2]	Potency [3]	Potency [4]	Potency [5]	Potency [6]	Potency [7]	Potency [8]	Potency [9]	Potency [10]	Potency [11]	Potency [12]	Potency [13]	Potency [14]	Potency [15]	Potency [16]	Potency [17]	activity change, positive = activation [18]	outcome [19]	max response [20]
NC(=O)c1ncn([C@@H]2O[C@H](CO)[C@@H](O)[C@H]2O)n1	18.3 µM (active)	53.2 µM (active)	inactive	inactive	inactive	inactive	inactive	inactive	inactive	inactive	inactive	inactive	inactive	inactive	inactive	inactive	–	–	–	–
CCN(CC)CCNC(=O)c1ccc(N)cc1	inactive	inactive	inactive	inactive	inactive	inactive	inactive	inactive	inactive	inactive	inactive	inactive	inactive	inactive	inactive	inactive	–	–	–	–
c1cnc2c(c1)ccc1cccnc12	inactive	6.35 µM (active)	80.8 µM (active) and inactive	inactive	3.5 µM (active) and 7.76 µM (active)	inactive	inactive	49.4 µM (active) and 43.6 µM (active) and inactive	11 µM (active)	inactive	inactive	inactive	inactive	inactive	44.1 µM (active) and inactive	inactive	1.23 µM (active) and 1.09 µM (active) and 1.54 µM (active)	-72.1% (inactive) and -45.5% (inactive) and -63.4% (inactive)	–	–
Cc1ccccc1C=O	inactive	inactive	inactive	inactive	inactive	inactive	inactive	inactive	inactive	inactive	inactive	inactive	inactive	inactive	inactive	inactive	–	–	inactive	–
O=C1C(N(CO)C(=O)NCO)N(CO)C(=O)N1CO (configuration not stated)	inactive	inactive	inactive	inactive	inactive	inactive	inactive	inactive	inactive	inactive	inactive	inactive	inactive	inactive	inactive	inactive	–	–	inactive	–
CCn1cc(C(=O)O)c(=O)c2cc3c(cc21)OCO3	inactive	inactive	inactive	inactive	inactive	inactive	inactive	inactive	inactive	inactive	inactive	inactive	inactive	inactive	inactive	inactive	–	–	–	10.2% (inactive) and 3.68% (inactive)
OCC(O)CS (configuration not stated)	inactive	inactive	inactive	inactive	inactive	inactive	inactive	inactive	inactive	inactive	inactive	inactive	inactive	inactive	inactive	inactive	–	–	inactive	–
CCc1cccc(CC)c1N	inactive	inactive	inactive	inactive	inactive	inactive	inactive	inactive	inactive	inactive	inactive	inactive	inactive	inactive	inactive	inactive	–	–	inactive	–
O=C(NCC1CCCCN1)c1cc(OCC(F)(F)F)ccc1OCC(F)(F)F (configuration not stated)	inactive	inactive	inactive	inactive	inactive	inactive	inactive	inactive	inactive	inactive	inactive	inactive	inactive	inactive	inactive	inactive	–	–	–	–
Nc1cccc(N)n1	inactive	–	inactive	inactive	inactive	inactive	inactive	inactive	inactive	inactive	inactive	inactive	inactive	inactive	inactive	inactive	–	–	inactive	–
